Shown is part of a subset that was picked to be rich in hits.
MITF inhib – MITF inhibition; actives 0.28% (n = 37,000); AID 2240; inhibition, % (test concentration not listed); TRPM1 promoter luciferase, luminescence, 24 h; in the data active means inhibition above about 85%;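 further: human melanocyte line stably carrying TRPM1 promoter luciferase reporter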
Shh pathway inh – blocks Sonic Hedgehog signaling. Shh-LIGHT2 Gli-luciferase reporter, 30 h. inhibition, % (no concentration beside the values). actives 2.1% (n = 22,000). AID 2313;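 active means mean inhibition across valid replicates above about 65%, limit read from the data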;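 further: pathway switched on by Shh-conditioned medium diluted 1 in 25 in low serum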
Hits are given with their value; – = inactive; ? = inconclusive; · = not tested or not shown.

SMILES	MITF inhib	Shh pathway inh
COc1ccc(CCNC(=O)C2CCCCC2)cc1OC	–	·
Oc1c(C(Nc2ccccn2)c2ccccn2)cc(Cl)c2cccnc12 (stereo not drawn)	–	·
COC(=O)C[C@H]1C(C)(C)C(=O)[C@@H]2C[C@@]3(O)C4=CC(=O)O[C@@H](c5ccoc5)[C@]4(C)CCC3[C@@]1(C)C2=O (stereo partly drawn)	–	86
Cc1[nH]c2ccccc2c1/C=C/c1nc2ccccc2c(=O)n1CCCO	–	·
Nc1nnc(SCC(=O)Nc2ccc(I)cc2)s1	–	·
COC(=O)c1ccc(Cl)c(NC(=O)C(C)N(c2ccc(C)cc2)S(C)(=O)=O)c1 (stereo not drawn)	–	·
O=C1C[C@H](c2ccccc2)Oc2c(Cc3ccccc3O)c(O)cc(O)c21	92	–
CC(=O)c1ccc(NC(=O)COc2ccccc2C(N)=O)cc1	–	·
COc1cc(O)c(C(=O)CCc2ccccc2)c(O)c1Cc1ccccc1O	108	–
CC1CCC(C(C)C)C(NC(=S)Nc2cccc(F)c2)C1 (stereo not drawn)	–	102
C[C@H](CO)N1C[C@H](C)[C@H](CN(C)S(=O)(=O)c2ccccc2)Oc2c(NC(=O)Nc3ccc(F)cc3)cccc2C1=O	–	71
COc1ccc(CN(C)C[C@H]2Oc3ccc(NC(=O)Nc4cccc5ccccc45)cc3CC(=O)N([C@@H](C)CO)C[C@H]2C)cc1	–	–
CCOC(=O)c1cnc2c(OC)cccc2c1NC1CCCCC1	–	?
C=C1C(=O)O[C@@H]2/C=C(\C)[C@@H](OC(=O)C(O)C(C)C)C/C=C(/C)C[C@@H](OC(=O)/C(=C/CO)CO)[C@@H]12 (stereo partly drawn)	–	–
CC1CCN(CC(O)COc2c(F)cc(Br)cc2F)CC1 (stereo not drawn)	–	–
Cc1cc(C)c(C)c(Cn2c(CCCO)nc3ccccc32)c1C	–	·
C[C@H](CO)N1C[C@H](C)[C@@H](CN(C)S(=O)(=O)c2ccc(F)cc2)Oc2c(NC(=O)Nc3ccc4c(c3)OCO4)cccc2C1=O	–	–
COc1ccc(-n2c(CC#N)nnc2SCc2c(C)c(C)c(C)c(C)c2C)cc1	–	–
CC(=O)OC[C@]12CCC(C)=CC1O[C@@H]1[C@H](O)[C@@H](O[C@H]3O[C@H](CO)[C@@H](O)[C@H](O)[C@H]3O)[C@@]2(C)C12CO2 (stereo partly drawn)	·	–
Cc1ccc(S(=O)(=O)N(C)C[C@H]2Oc3c(NC(=O)Nc4ccc5c(c4)OCO5)cccc3C(=O)N([C@@H](C)CO)C[C@H]2C)cc1	–	–
CC(=O)Oc1ccc(-c2coc3cc(OC(C)=O)cc(OC(C)=O)c3c2=O)cc1	–	–
CC(O)CC(=O)c1cc(O)ccc1O (stereo not drawn)	–	–
COc1cc(CO)cc(Cl)c1OCc1cccc(C(=O)O)c1	–	·
CCOc1ccc(C(=O)Nc2ccc(NC(=O)c3ccccc3)c(C)c2)cc1Br	–	95.7
C[C@@H]1CCCCO[C@@H](CN(C)Cc2ccncc2)[C@@H](C)CN([C@H](C)CO)C(=O)c2cc(NC(=O)C3CCCCC3)ccc2O1	–	–
SMILES	MITF inhib	Shh pathway inh
C[C@@H]1CN([C@H](C)CO)C(=O)Cc2cc(NC(=O)C3CCCCC3)ccc2O[C@@H]1CN(C)Cc1ccc(Oc2ccccc2)cc1	–	69.7
COC1OC(OC)C(O)(CC[C@@]2(O)[C@H](C)C[C@@H](O)C3[C@@](C)(CO)CCC[C@]32C)C1O (stereo partly drawn)	–	–
COc1ccc(C(=O)NCC(=O)Nc2cccc(C(F)(F)F)c2)cc1	–	·
CSC1=N/C(=C\c2ccc(Cl)cc2)C(=O)N1CCc1c[nH]c2ccccc12	–	–
Cn1c(SCC(=O)Nc2ccccc2C(=O)Nc2ccccc2)nc2ccccc2c1=O	–	·
C[C@@H]1CN([C@@H](C)CO)C(=O)c2cccc(NC(=O)NC3CCCCC3)c2O[C@@H]1CN(C)S(=O)(=O)c1ccc(Cl)cc1	–	–
NCCOc1ccc(Cl)cc1	–	?
COc1ccc(-c2coc3cc(O)ccc3c2=O)cc1	–	–
CN1CCCC(CC2c3ccccc3Sc3ccccc32)C1 (stereo not drawn)	–	–
C[C@@H]1CN([C@H](C)CO)C(=O)c2cccc(NC(=O)Nc3ccc(F)cc3)c2O[C@H]1CN(C)S(=O)(=O)c1ccc(Cl)cc1	–	–
C[C@H](CO)N1C[C@H](C)[C@H](CN(C)S(=O)(=O)c2ccc(Cl)cc2)Oc2c(NC(=O)Nc3ccc4c(c3)OCO4)cccc2C1=O	–	109.7
C[C@@H]1CN([C@H](C)CO)C(=O)c2cccc(NS(=O)(=O)c3cccs3)c2O[C@H]1CN(C)C(=O)NC1CCCCC1	–	–
OC[C@H]1O[C@@H](n2cnc3c(NCc4ccco4)ncnc32)[C@H](O)[C@@H]1O	–	98
N#Cc1c(N)[nH]c(=S)c(C(N)=O)c1-c1cccc(Br)c1	–	106
NNC(=O)CCCSc1nc2ccccc2s1	–	–
CC1=CC2OC3[C@H](O)C[C@](C)([C@@]2(CO)CC1=O)[C@]31CO1 (stereo partly drawn)	–	95
C/C=C(\C)C(=O)O[C@@H]1C(C)=C2[C@H]3OC(=O)[C@](C)(O)[C@]3(O)[C@H](OC(=O)C(C)CC)C[C@@](C)(OC(C)=O)[C@@H]2[C@H]1OC(=O)CCCCCCC (stereo partly drawn)	·	99
CC1=CC(C)C2(COC(=O)Nc3ccccc3)COC(c3cccnc3)C1C2C (stereo not drawn)	–	92
C[C@H]1CN([C@@H](C)CO)C(=O)Cc2cc(NC(=O)Cc3cn(C)c4ccccc34)ccc2O[C@@H]1CN(C)C(=O)Nc1ccc(F)cc1	–	–
COc1ccc(OC)c(NC(=O)c2ccc(CSc3ncnc4nc[nH]c34)cc2)c1	–	68.4
COc1cc(-c2coc3cc(OCc4ccccc4)c(OC)c(O)c3c2=O)cc(O)c1OC	–	–
C[C@@H]1CN([C@H](C)CO)C(=O)Cc2cc(NC(=O)c3ccncc3)ccc2O[C@@H]1CN(C)Cc1ccc(Oc2ccccc2)cc1	–	72.9
N#C/C(=C(\O)c1ccc(C(=O)c2ccccc2)cc1)c1nc2ccccc2s1	–	96
C[C@@H]1CN([C@H](C)CO)C(=O)c2cccc(NC(=O)C3CC3)c2O[C@@H]1CN(C)Cc1ccc(Cl)c(Cl)c1	–	78.4
O=C(CCCN1C(=O)c2cccc3cccc(c23)C1=O)Nc1ccccc1Br	–	·
SMILES	MITF inhib	Shh pathway inh
C[C@H](CO)N1C[C@H](C)[C@H](CN(C)S(=O)(=O)c2ccc(Cl)cc2)Oc2c(NC(=O)C3CCCCC3)cccc2C1=O	–	102.8
Cc1nc(SCC(=O)Nc2ccc(Br)cc2)n[nH]1	–	·
CC1(C)CC(NC(=O)CC(c2ccc(F)cc2)c2ccco2)CCO1 (stereo not drawn)	–	·
C=C(C)C(=O)O[C@H]1[C@H]2C(=C)C(=O)O[C@@H]2C[C@@H](C)[C@@H]2O[C@@H]2C(=O)[C@](C)(O)[C@@H]1OC(=O)C(=C)C	–	100
CCC1=NC(C(F)(F)F)(C(F)(F)F)C2=C(CC(C)(C)CC2=O)N1Cc1ccccc1	–	–
C[C@@H]1CCCCO[C@H](CN(C)Cc2ccc(C(F)(F)F)cc2)[C@@H](C)CN([C@H](C)CO)C(=O)c2cc(NC(=O)C3CCCCC3)ccc2O1	–	65.6
CC1CC(=O)[C@]2(C)CC[C@]3(C)C(C(=O)C(O)C4[C@@]5(C)CC[C@H](O)C(C)(C(=O)O)C5CC[C@]43C)C2C1C (stereo partly drawn)	–	81.5
Cc1oc2cc(OC(C)C)ccc2c(=O)c1-c1ccc2c(c1)OCCO2	–	–
Cc1cccc(C(=O)NN(c2ccccc2)c2ccccc2)c1	–	95

Screening results from PubChem BioAssay.
